ChEMBL document CHEMBL2218924, “A broad activity screen in support of a chemogenomic map for kinase signalling research and drug discovery” (Biochem J, 2013)
Values without a mark were called inactive. The rule behind the calls is not given here.

Target: Serine/threonine-protein kinase WNK2 (Homo sapiens) (UniProt Q9Y3S1)
Settings: at 1 µM
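Note: residual WNK2 kinase activity expressed as percent of uninhibited control, assayed in MOPS buffer at pH 7.0 containing EDTA.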

Chain of Serine/threonine-protein kinase WNK2 (Homo sapiens) (Q9Y3S1 whole entry): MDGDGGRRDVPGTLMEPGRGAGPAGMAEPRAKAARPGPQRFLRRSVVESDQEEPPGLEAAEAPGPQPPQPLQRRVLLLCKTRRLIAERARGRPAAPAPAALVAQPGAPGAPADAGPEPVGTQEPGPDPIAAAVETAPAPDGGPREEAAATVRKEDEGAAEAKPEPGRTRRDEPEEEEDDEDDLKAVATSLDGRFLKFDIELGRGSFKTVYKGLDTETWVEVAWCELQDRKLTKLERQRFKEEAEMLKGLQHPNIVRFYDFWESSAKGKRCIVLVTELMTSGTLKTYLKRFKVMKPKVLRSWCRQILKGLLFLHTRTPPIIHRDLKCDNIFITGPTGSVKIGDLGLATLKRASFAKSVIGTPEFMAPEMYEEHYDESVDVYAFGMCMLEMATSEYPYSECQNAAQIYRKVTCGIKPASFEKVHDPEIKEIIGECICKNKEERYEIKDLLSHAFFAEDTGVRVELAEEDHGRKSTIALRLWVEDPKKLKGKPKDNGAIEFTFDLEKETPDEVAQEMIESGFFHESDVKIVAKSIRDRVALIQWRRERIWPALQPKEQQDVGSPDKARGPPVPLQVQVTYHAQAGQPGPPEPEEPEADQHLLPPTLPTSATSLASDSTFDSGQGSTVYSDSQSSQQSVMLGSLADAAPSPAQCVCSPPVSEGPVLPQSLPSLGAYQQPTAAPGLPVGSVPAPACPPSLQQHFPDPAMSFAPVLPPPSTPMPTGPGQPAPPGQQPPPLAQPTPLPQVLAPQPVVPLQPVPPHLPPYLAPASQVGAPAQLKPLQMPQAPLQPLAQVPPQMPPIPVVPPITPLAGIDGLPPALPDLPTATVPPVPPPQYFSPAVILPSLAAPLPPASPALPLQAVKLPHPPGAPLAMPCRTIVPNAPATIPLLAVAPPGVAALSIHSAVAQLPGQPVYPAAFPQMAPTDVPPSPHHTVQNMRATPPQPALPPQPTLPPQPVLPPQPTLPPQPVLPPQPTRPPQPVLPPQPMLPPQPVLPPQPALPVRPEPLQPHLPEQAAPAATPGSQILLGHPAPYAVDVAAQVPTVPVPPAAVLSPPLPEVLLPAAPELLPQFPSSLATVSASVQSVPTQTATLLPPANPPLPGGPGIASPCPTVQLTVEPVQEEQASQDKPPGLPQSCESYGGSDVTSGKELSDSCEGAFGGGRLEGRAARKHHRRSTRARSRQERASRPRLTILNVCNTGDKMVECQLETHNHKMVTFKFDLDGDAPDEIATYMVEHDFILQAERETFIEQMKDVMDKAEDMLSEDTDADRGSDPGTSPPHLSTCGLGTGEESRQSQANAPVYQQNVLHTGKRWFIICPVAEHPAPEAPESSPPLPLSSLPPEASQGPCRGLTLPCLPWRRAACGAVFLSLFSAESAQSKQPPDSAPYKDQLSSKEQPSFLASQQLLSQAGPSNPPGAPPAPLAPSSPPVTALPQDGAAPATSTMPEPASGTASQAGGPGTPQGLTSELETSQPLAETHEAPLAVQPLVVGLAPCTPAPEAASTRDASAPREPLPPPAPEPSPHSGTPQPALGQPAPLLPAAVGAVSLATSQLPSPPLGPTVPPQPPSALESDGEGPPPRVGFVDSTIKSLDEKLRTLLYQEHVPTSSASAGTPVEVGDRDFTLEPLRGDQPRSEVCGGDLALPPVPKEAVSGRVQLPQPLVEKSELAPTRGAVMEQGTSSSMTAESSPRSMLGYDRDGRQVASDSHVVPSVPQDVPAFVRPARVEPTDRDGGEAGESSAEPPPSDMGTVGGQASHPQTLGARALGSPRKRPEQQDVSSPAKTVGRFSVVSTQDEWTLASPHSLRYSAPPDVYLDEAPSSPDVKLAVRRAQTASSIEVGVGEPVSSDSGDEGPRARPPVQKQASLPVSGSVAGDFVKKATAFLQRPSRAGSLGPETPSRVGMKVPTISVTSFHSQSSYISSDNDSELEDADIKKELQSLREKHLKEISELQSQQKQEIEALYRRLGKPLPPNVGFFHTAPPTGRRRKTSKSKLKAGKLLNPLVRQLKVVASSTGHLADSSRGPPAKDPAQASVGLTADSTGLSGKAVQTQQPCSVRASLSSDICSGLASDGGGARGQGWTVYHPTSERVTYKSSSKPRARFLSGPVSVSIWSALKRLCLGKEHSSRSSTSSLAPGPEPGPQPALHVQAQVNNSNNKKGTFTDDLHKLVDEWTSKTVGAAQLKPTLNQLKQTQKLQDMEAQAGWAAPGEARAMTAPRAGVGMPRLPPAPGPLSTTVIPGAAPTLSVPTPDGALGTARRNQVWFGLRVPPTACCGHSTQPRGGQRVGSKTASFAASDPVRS

Compound	residual activity
O=Nc1c(-c2c(O)[nH]c3ccccc23)[nH]c2ccccc12	90%
Cc1cc(Nc2nc(-c3ccccc3)nc3ccccc23)n[nH]1	74%
COc1cc2ncnc(N3CCN(C(=O)Nc4ccc(Oc5ccccc5)cc4)CC3)c2cc1OC	84%
O=C1Nc2ccccc2/C1=C1/Nc2ccccc2/C1=N\OCCC(O)CO (stereo unspecified)	71%
Oc1c2ccccc2c2c3c(cccc13)N=N2	79%
COc1cccc(-c2cc(=O)c3ccccc3o2)c1N	104%
Cc1cccc(-c2[nH]c(C(C)(C)C)nc2-c2ccc3c(c2)OCO3)n1	106%
CNc1cc2c(Nc3cccc(Br)c3)ncnc2cn1	105%
O=[N+]([O-])c1ccc(-c2nc(-c3ccc(F)cc3)c(-c3ccncc3)[nH]2)cc1	102%
O=C(O)c1ccc2c3c1cccc3c(=O)n1c3ccccc3nc21	113%
Cn1nc2c3c(cccc31)C(=O)c1ccccc1-2	93%
CCN(CC)C(=O)c1ccc(Nc2nc(OCC3CCCCC3)c3nc[nH]c3n2)cc1	96%
CO[C@H]1C[C@@H]2CC[C@@H](C)[C@@](O)(O2)C(=O)C(=O)N2CCCC[C@H]2C(=O)O[C@H]([C@H](C)C[C@@H]2CC[C@@H](O)[C@H](OC)C2)CC(=O)[C@H](C)/C=C(\C)[C@@H](O)[C@@H](OC)C(=O)[C@H](C)C[C@H](C)/C=C/C=C/C=C/1C	96%
COc1cc2ncnc(Nc3ccc(O)c(Br)c3)c2cc1OC	96%
COc1cc2ncnc(Nc3ccc(NC(=O)c4ccccc4)cc3)c2cc1OC	52%
O=C(Nc1cccc(Nc2cc(Nc3cccc(C(F)(F)F)c3)ncn2)c1)C1CC1	103%

Compound	residual activity
O=C1NC(=O)/C(=C/c2ccc3c(c2)OC(F)(F)O3)S1	114%
O=C1c2ccccc2-[n+]2ccc3c([nH]c4ccccc43)c21	95%
Ic1cccc(CSc2nnc(-c3ccncc3)o2)c1	87%
CCN(CC)CCCCN1c2ccccc2Oc2ccc(Cl)cc21	122%
CO[C@H]1[C@@H](OC)C[C@H](C)[C@@H](OC)C2=CC(=O)C=C(NC(=O)/C(C)=C/C=C/[C@H](OC)[C@@H](OC(N)=O)/C(C)=C/[C@@H]1C)C2=O	100%
c1ccc(-c2n[nH]c3c2oc2ccccc23)cc1	114%
C[C@@H](N)[C@H]1CC[C@H](C(=O)Nc2ccncc2)CC1	95%
O=C1Nc2ccc(Br)cc2/C1=C\c1cc2c([nH]1)CCCC2	110%
CO[C@@H]1[C@H](N(C)C(=O)c2ccccc2)C[C@H]2O[C@]1(C)n1c3ccccc3c3c4c(c5c6ccccc6n2c5c31)C(=O)NC4	90%
c1ccc(-c2n[nH]cc2-c2ccnc3ccccc23)nc1	105%
CC(=O)O/N=C1\C(=C2\C(=O)Nc3cc(Br)ccc32)Nc2ccccc21	104%
CN(C)CCCn1cc(C2=C(c3c[nH]c4ccccc34)C(=O)NC2=O)c2ccccc21	120%
Nc1cccc(-c2cc3c(Oc4cccc(O)c4)ncnc3[nH]2)c1	88%
CC(C)n1cnc2c(NCc3ccccc3)nc(NCCCO)nc21	98%
CC(C)n1cnc2/c(=N/c3cccc(Cl)c3)nc(NCCO)[nH]c21	90%
